This note sets out measurements from PubChem BioAssay (Tox21).

Assay [1] deals with Nuclear receptor subfamily 1 group I member 2 (Rattus norvegicus) (UniProt Q9R1A7). As to the kind of experiment: Rat pregnane X receptor (rPXR) activation by small molecules, qHTS assay (AID 1346983). Further: nearly all actives have a fitted effect of over 20% in size. As to conditions: rPXR luciferase reporter cells, One-Glo luminescence, 24 h; max activation: active compounds read high. In a few lines: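 Cell-based rPXR activation assay: rPXR cells, 2,000 per well, rested 5hr at 37 C, then exposed to compounds in DMSO for 24 hr at 37 C. Luciferase activity read by One-Glo luminescence after 30 min at room temperature.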
Chain of Nuclear receptor subfamily 1 group I member 2 (Rattus norvegicus) (Q9R1A7 whole entry, looked up): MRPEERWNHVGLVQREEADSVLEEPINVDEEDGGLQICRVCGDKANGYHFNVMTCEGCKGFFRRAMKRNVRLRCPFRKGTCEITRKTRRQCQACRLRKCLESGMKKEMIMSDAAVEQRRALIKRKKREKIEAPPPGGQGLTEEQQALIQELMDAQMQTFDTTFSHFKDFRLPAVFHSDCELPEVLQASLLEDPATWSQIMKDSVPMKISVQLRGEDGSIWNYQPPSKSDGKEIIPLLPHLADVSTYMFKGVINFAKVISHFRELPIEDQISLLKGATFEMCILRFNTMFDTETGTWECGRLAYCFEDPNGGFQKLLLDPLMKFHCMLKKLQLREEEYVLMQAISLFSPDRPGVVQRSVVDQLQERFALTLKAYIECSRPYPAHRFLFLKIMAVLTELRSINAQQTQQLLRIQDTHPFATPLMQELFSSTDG

The target in assay [2] is Nuclear receptor subfamily 1 group I member 2 (Homo sapiens) (UniProt O75469). As to the kind of experiment: CYP3A4 induction through human pregnane X receptor (PXR) by small molecules, qHTS assay (AID 1346984). Further: nearly all actives have a fitted effect of over 40% in size. In a few lines:
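Steps: seed DPX-2 cells, 5 hr at 37C; pin-transfer compounds; 24 hr at 37C; add Luciferin-IPA (3uM final), 3 hr at 37C; add One-Glo, 30 min RT; read luminescence.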

In assay [3] the target is Cytochrome P450 2C9 (Homo sapiens) (UniProt P11712). The assay can be described thus: Cytochrome P450 Family 2 Subfamily C Member 9 (CYP2C9) small molecule antagonists: luciferase reporter qHTS assay (AID 1671198). Further: nearly all actives have a fitted effect of over 50% in size. Further: potency means the concentration at half of the fitted maximal effect. On activity change, negative = inhibition: series mostly up to about 120 µM. In a few lines:
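P450-Glo proluciferin substrate with CYP2C9 enzyme; 10 min RT preincubation, then NADPH regeneration 1 h at 37C; luciferin detection reagent 20 min RT, luminescence in relative luminescence units.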

Assay [4] concerns the target Voltage-gated inwardly rectifying potassium channel KCNH2 (Homo sapiens) (UniProt Q12809). As to the kind of experiment: Human Ether-a-go-go-Related Gene (hERG) channel small molecule antagonists: fluorescence cell-based qHTS assay (AID 1671200). Further: nearly all actives have a fitted effect of over 50% in size. Further: potency means the concentration at half of the fitted maximal effect.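 On activity change, negative = inhibition: hERG-expressing U2OS cells given a thallium stimulus after FluxOR II dye loading; series mostly up to about 77 µM.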 In a few lines:
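Cell line hERG-U2OS; dye FluxOR II, 1 h RT dark; Tl+ stimulus; ex 480/em 540 nm, read each second for 2 min.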

Assay [5] has as its target Cytochrome P450 2D6 (Homo sapiens) (UniProt P10635). As to the kind of experiment: Cytochrome P450 Family 2 Subfamily D Member 6 (CYP2D6) small molecule antagonists: luciferase reporter qHTS assay (AID 1671196). Further: nearly all actives have a fitted effect of over 50% in size. Further: potency means the concentration at half of the fitted maximal effect. On activity change, negative = inhibition: series mostly up to about 120 µM. In a few lines:
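P450-Glo format: CYP2D6 converts a proluciferin substrate to luciferin in an NADPH-driven reaction lasting 1 h at room temperature. Light output, proportional to CYP2D6 activity, reflects interference by test chemicals.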

Assay [6] deals with Cytochrome P450 2C19 (Homo sapiens) (UniProt P33261). As to the kind of experiment: Cytochrome P450 Family 2 Subfamily C Member 19 (CYP2C19) small molecule antagonists: luciferase reporter qHTS assay (AID 1671197). Further: nearly all actives have a fitted effect of over 65% in size. Further: potency means the concentration at half of the fitted maximal effect. On activity change, negative = inhibition: series mostly up to about 120 µM. In a few lines:
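Quantitative high-throughput screen of the Tox21 library using CYP2C19 with proluciferin substrate. Reaction: NADPH regeneration, 37C, 1 h, after 10 min compound preincubation at room temperature. Readout: luminescence.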

Assay [7] deals with Cytochrome P450 1A2 (Homo sapiens) (UniProt P05177). As to the kind of experiment: Cytochrome P450 Family 1 Subfamily A Member 2 (CYP1A2) small molecule antagonists: luciferase reporter qHTS assay (AID 1671199). Further: nearly all actives have a fitted effect of over 50% in size. Further: potency means the concentration at half of the fitted maximal effect. On activity change, negative = inhibition: series mostly up to about 120 µM. In a few lines: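 Inhibition of CYP1A2 conversion of proluciferin to luciferin, detected by luminescence. Reaction run 1 h at room temperature with NADPH regeneration after brief compound preincubation.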
Chain of Cytochrome P450 1A2 (Homo sapiens) (P05177 whole entry, looked up): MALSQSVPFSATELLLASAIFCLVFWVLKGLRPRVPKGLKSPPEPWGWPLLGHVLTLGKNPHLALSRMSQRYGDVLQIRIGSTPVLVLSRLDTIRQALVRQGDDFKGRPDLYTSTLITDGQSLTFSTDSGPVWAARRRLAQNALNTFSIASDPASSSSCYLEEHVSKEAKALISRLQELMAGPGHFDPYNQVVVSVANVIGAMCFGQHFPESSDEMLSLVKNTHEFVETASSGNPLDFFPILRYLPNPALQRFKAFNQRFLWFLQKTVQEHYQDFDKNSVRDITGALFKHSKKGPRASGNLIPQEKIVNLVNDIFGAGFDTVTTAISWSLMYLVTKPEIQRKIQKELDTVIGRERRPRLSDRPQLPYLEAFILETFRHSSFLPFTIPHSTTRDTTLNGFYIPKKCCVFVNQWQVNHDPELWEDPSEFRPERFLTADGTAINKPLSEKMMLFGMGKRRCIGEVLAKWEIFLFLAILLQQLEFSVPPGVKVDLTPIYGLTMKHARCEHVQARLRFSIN

Assay [8] addresses Cytochrome P450 3A4 (Homo sapiens) (UniProt P08684). The assay can be described thus: Cytochrome P450 Family 3 Subfamily A Member 4 (CYP3A4) small molecule antagonists: luciferase reporter qHTS assay (AID 1671201). In a few lines:
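Room-temperature assay throughout: 10 min compound–enzyme/substrate preincubation, 1 h reaction after NADPH regeneration solution, 20 min detection. Luciferin formed from proluciferin substrate is quantified by luminescence.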

Inconclusive results are not listed. Values without a mark were called inactive. Calls of active or inactive are those of the source. The call rests on the fitted dose curve; in most records, active means well fitted curve in the direction sought with a large enough effect in the repeat runs; inconclusive means weak or mixed curves; inactive means no such curve, though single readings can be large; an effect the other way counts as inactive or inconclusive.
On the % scale 0 is the no-effect control and ±100 the full control effect.

Chain of Cytochrome P450 2D6 (Homo sapiens) (P10635 whole entry, looked up): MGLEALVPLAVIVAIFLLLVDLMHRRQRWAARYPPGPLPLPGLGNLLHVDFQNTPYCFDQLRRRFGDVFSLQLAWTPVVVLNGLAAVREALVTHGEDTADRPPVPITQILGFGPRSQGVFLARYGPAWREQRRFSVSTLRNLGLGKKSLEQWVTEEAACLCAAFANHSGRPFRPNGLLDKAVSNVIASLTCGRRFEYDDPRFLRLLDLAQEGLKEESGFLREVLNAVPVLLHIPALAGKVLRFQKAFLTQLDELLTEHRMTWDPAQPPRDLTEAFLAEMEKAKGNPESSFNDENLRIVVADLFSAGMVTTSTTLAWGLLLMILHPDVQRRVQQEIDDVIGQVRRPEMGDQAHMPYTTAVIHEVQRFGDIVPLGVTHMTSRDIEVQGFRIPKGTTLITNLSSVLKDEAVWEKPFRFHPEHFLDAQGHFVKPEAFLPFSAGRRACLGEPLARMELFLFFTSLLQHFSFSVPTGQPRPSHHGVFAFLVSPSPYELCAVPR
Chain of Cytochrome P450 2C9 (Homo sapiens) (P11712 whole entry, looked up): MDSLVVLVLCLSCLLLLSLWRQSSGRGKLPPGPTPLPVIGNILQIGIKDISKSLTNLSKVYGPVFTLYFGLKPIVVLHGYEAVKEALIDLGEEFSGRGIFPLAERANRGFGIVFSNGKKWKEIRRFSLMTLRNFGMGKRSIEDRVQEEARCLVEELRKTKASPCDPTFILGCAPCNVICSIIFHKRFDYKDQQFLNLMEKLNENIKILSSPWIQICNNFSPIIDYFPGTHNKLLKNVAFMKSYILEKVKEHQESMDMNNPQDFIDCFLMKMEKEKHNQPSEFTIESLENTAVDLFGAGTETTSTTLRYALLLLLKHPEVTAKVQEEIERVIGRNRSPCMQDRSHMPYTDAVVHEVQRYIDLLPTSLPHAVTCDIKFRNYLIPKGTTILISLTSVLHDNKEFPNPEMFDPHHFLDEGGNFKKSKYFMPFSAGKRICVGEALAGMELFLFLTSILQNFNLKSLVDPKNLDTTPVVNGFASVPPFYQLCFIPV
Chain of Cytochrome P450 3A4 (Homo sapiens) (P08684 whole entry, looked up): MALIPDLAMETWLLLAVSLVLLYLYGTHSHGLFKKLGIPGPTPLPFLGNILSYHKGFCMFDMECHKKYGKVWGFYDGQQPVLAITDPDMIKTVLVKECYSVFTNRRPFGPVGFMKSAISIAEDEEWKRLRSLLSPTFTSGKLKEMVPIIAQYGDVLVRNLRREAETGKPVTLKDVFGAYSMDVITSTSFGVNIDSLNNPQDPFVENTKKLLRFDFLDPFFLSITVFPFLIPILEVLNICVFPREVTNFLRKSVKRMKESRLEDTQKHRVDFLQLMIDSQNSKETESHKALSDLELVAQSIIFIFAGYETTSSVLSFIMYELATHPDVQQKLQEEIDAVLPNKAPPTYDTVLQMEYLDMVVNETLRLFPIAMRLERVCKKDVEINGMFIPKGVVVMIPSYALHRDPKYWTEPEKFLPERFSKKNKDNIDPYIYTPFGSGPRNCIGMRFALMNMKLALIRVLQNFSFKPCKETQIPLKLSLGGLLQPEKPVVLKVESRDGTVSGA
Chain of Voltage-gated inwardly rectifying potassium channel KCNH2 (Homo sapiens) (Q12809 whole entry, looked up): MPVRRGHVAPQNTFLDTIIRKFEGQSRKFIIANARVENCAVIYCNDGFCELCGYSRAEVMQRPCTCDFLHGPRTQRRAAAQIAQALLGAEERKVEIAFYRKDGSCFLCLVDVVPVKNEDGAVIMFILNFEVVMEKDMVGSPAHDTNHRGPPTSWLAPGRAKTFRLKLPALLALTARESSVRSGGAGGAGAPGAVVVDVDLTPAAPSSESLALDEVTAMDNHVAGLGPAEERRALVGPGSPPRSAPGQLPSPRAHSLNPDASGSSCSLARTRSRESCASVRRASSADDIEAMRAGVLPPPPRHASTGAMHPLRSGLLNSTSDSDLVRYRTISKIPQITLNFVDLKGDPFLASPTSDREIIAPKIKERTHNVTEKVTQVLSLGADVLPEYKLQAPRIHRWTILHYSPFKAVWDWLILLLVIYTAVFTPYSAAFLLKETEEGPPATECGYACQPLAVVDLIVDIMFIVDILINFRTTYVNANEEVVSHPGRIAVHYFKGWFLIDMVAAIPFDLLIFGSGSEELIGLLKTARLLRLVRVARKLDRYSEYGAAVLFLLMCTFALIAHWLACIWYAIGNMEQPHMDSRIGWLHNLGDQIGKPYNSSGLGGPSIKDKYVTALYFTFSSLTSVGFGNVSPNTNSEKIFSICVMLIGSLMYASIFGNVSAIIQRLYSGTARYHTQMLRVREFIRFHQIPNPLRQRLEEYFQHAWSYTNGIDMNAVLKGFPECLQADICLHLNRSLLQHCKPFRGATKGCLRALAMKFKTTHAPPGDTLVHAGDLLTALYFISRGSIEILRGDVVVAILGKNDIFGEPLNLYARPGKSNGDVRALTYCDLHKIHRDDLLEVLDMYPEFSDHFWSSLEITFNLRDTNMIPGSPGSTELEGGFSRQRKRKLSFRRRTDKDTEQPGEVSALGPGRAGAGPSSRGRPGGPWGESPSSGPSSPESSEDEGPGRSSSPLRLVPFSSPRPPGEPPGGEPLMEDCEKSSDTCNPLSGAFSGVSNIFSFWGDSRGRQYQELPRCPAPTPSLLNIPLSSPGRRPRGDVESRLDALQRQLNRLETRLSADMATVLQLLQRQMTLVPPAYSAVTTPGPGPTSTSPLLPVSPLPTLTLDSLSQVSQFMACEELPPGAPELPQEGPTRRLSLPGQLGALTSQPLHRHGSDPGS
Chain of Cytochrome P450 2C19 (Homo sapiens) (P33261 whole entry, looked up): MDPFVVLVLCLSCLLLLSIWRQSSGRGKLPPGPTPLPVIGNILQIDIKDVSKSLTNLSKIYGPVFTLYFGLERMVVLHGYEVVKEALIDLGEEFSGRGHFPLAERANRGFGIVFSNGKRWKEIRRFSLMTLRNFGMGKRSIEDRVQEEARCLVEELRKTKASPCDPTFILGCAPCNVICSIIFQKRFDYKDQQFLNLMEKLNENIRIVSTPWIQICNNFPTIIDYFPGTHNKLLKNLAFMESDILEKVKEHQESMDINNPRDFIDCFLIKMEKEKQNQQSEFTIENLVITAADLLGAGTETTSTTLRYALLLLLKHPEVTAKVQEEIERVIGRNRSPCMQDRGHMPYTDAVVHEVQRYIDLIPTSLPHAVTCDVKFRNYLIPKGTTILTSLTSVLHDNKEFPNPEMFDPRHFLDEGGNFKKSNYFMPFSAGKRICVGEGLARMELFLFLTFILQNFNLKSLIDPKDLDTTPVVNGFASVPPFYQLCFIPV

As for `CN[C@@H]1[C@H](O)[C@H](NC)[C@H]2O[C@@]3(O)C(=O)C[C@@H](C)O[C@H]3O[C@@H]2[C@H]1O`, in assay [1], the max activation is -0.189%. Besides, in assay [2], the result was inactive. Moreover, the Potency entry in assay [3] and in assay [4] was “inactive” in each case.
As to `Cc1cccc(Nc2ccncc2S(=O)(=O)NC(=O)NC(C)C)c1`, the max activation in assay [1] is -0.7%. Besides, the Potency result in assay [5], in assay [6], in assay [7] and in assay [4] was “inactive” throughout. In addition, the Potency in assay [3] is 13.8 µM (active).
For the compound `CC(C)(CO)[C@@H](O)C(=O)NCCCO`, the max activation in assay [1] is -0.489%. The call in assay [2] was inactive. For the same compound, the Potency entry in assay [5], in assay [6], in assay [3], in assay [7], in assay [4] and in assay [8] was “inactive” in each case.
Turning to `O=c1[nH]c(=O)c2ccccc2o1`, the max activation in assay [1] is -5.11%. Also, the compound was classed as inactive in assay [2]. For the same compound, the Potency entry in assay [5], in assay [6], in assay [3], in assay [7], in assay [4] and in assay [8] was “inactive” throughout.
For the compound `O=C(CN1CCN(Cc2ccc3c(c2)OCO3)CC1)N1c2ccccc2Sc2ccccc21`, the max activation in assay [1] was 6.39%. Besides, in assay [2], the result was inactive. Also, the Potency in assay [5] was 0.55 µM (active); in assay [6] it was 34.7 µM (active); in assay [4], 4.77 µM (active). Besides, the Potency result in assay [7] was “inactive”.
In the case of `OC(CCN1CCCCC1)(c1ccccc1)c1ccccc1`, the max activation in assay [1] is -1.14%. Further, the Potency in assay [5] is 1.38 µM (active); in assay [4] it was 9.52 µM (active). In addition, the Potency result in assay [3], in assay [7] and in assay [8] was “inactive” in each case.
Turning to `COc1cc2c3cc1Oc1cc(ccc1O)C[C@@H]1c4c(cc(OC)c(O)c4Oc4ccc(cc4)C[C@@H]3N(C)CC2)CC[N+]1(C)C`, the max activation in assay [1] was -3.43%. Also, the outcome in assay [2] was inactive. Further, the Potency result in assay [5], in assay [6], in assay [7], in assay [4] and in assay [8] was “inactive” each time.
On to `COc1ccc(/C=N/NC(=O)c2ccncc2)cc1OC`, for which the max activation in assay [1] was -2.5%. Also, in assay [2], the outcome was inactive. Further, the Potency in assay [6] is 34.7 µM (active); in assay [3] it was 17.4 µM (active). Also, the Potency result in assay [4] is “inactive”.
As for `CNCc1ccccc1`, in assay [1], the max activation is -0.758%. Further, the outcome in assay [2] was inactive. Moreover, the Potency entry in assay [5], in assay [7], in assay [4] and in assay [8] was “inactive” in each case.
For `NC(=O)NC(=O)Cc1ccccc1`, the max activation in assay [1] is -4.53%. For the same compound, the compound was called inactive in assay [2]. The Potency result in assay [5], in assay [6], in assay [4] and in assay [8] was “inactive” in each case.
As for `C[C@H]1O[C@H](O[C@H]2[C@H](O)[C@@H](O)[C@@H](O[C@H]3[C@H](O)[C@@H](O)[C@H](O)O[C@@H]3CO)O[C@@H]2CO)[C@H](O)[C@@H](O)[C@@H]1N[C@H]1C=C(CO)[C@@H](O)[C@H](O)[C@H]1O`, in assay [1], the max activation was -1.07%. The Potency entry in assay [5], in assay [6], in assay [3], in assay [7], in assay [4] and in assay [8] was “inactive” throughout.
With `NC(=O)C1(N2CCCCC2)CCN(CCCC(=O)c2ccc(F)cc2)CC1`, the max activation in assay [1] was 0.444%. The Potency in assay [5] was 4.9 µM (active). Moreover, the Potency entry in assay [6], in assay [7] and in assay [8] was “inactive” in each case.
In the case of `O=C(/C=C/c1ccccc1)NCCO`, the max activation in assay [1] is -0.885%. For the same compound, the compound was classed as inactive in assay [2]. The figures for the Potency in assay [6], in assay [3] and in assay [7] were 15.5 µM (active), 13.8 µM (active) and 11.5 µM (active), respectively. In addition, the Potency result in assay [4] and in assay [8] was “inactive” in each case.
Regarding `COc1cc2c(Nc3ccc(Br)cc3F)ncnc2cc1OCC1CCN(C)CC1`, the max activation in assay [1] is -20.7%. Moreover, the outcome in assay [2] was inactive. In addition, the Potency entry in assay [5], in assay [6], in assay [4] and in assay [8] was “inactive” each time. Also, in assay [7], the Potency is 30.9 µM (active).
Consider `O=C(O)/C=C/c1ccccc1`, for which, in assay [1], the max activation was -6.4%. Also, the compound was called inactive in assay [2]. Besides, in assay [5], the Potency is 39.9 µM (active). In addition, the Potency result in assay [6], in assay [3], in assay [7], in assay [4] and in assay [8] was “inactive” each time.
`NS(=O)(=O)c1cc2c(cc1Cl)NC(C(Cl)Cl)NS2(=O)=O` (stereo unspecified): the max activation in assay [1] is 3.75%. The compound was classed as inactive in assay [2]. Moreover, the Potency entry in assay [5], in assay [3], in assay [7], in assay [4] and in assay [8] was “inactive” each time.
Turning to `Cc1c(C(C)C)c(=O)n(-c2ccccc2)n1C`, in assay [1], the max activation is -1.17%. For the same compound, in assay [2], the compound was called inactive. The Potency in assay [6] is 43.6 µM (active). Besides, the Potency result in assay [3], in assay [7], in assay [4] and in assay [8] was “inactive” in each case.
Consider `O=c1[nH]c(=O)c2[nH]c(=O)[nH]c2[nH]1`, for which the max activation in assay [1] is -2.16%. In addition, the outcome in assay [2] was inactive. Moreover, the activity change, negative = inhibition in assay [5] is -9.18% [at 10.5 µM]; in assay [6] it was -2.11% [at 10.5 µM]; in assay [7] it was -28.5% [at 10.5 µM]; in assay [4], -12.8% [at 6.97 µM]; in assay [8] it was 20% [at 10.5 µM].
For the compound `F[Si-2](F)(F)(F)(F)F`, the max activation in assay [1] was -2.73%. The call in assay [2] was inactive. Besides, the Potency entry in assay [5], in assay [6], in assay [3], in assay [7], in assay [4] and in assay [8] was “inactive” each time.
With `NS(=O)(=O)c1cc2c(cc1Cl)NC(CC1CCCC1)NS2(=O)=O` (stereo unspecified), the max activation in assay [1] is -1.01%. In addition, the compound was classed as inactive in assay [2]. For the same compound, the Potency result in assay [5], in assay [6], in assay [3] and in assay [4] was “inactive” throughout.
`CCNC(=O)/C=C/c1cccc(Br)c1`: the max activation in assay [1] was 11.4%. In addition, the call in assay [2] was inactive. Besides, the Potency result in assay [5], in assay [6], in assay [3], in assay [4] and in assay [8] was “inactive” throughout. The Potency in assay [7] is 2.57 µM (active).
As for `NCCc1ccn[nH]1`, the max activation in assay [1] was -4.71%. Further, the Potency result in assay [5], in assay [3], in assay [7], in assay [4] and in assay [8] was “inactive” each time.
On to `Cc1oc(=O)oc1CN1CCN(c2cc3c(cc2F)c(=O)c(C(=O)O)c2n3C(C)S2)CC1` (stereo unspecified), for which the max activation in assay [1] was -2.98%. Further, the compound was classed as inactive in assay [2]. The Potency result in assay [5], in assay [6], in assay [3], in assay [7], in assay [4] and in assay [8] was “inactive” each time.
For `NS(=O)(=O)c1ccc(Cl)c(S(N)(=O)=O)c1`, in assay [1], the max activation is -3.93%. In addition, the compound was called inactive in assay [2]. The Potency entry in assay [3], in assay [7], in assay [4] and in assay [8] was “inactive” throughout.
For the compound `CC(=O)Nc1ncc([N+](=O)[O-])s1`, the max activation in assay [1] is -3.65%. For the same compound, in assay [2], the compound was classed as inactive. In addition, the Potency entry in assay [5], in assay [6], in assay [4] and in assay [8] was “inactive” in each case. Further, the Potency in assay [7] is 15.5 µM (active).
